Test results: article PMC10812921, “Transcriptional Coactivator BOB1 (OBF1, OCA-B) Modulates the Specificity of DNA Recognition by the POU-Domain Factors OCT1 and OCT2 in a Monomeric Configuration”

Tests used:
POU1 (OCT1 POU domain) = POU1 (OCT1 POU domain) (human, UniProt P14859 260-458); assay: EMSA-SELEX-seq; no BOB1; 20 mM Tris-HCl pH 7.6, 140 mM NaCl, 10% glycerol, 0.5 mM EDTA, 0.05% Triton X-100, 0.1 mg/mL BSA, 0.1 mg/mL poly(dI-dC), 5 mM DTT, room temperature, 20 min; high values mean tight binding; conditions: protein: recombinant; dsDNA, one strand shown
Chain of POU1 (OCT1 POU domain) (P14859 260-458): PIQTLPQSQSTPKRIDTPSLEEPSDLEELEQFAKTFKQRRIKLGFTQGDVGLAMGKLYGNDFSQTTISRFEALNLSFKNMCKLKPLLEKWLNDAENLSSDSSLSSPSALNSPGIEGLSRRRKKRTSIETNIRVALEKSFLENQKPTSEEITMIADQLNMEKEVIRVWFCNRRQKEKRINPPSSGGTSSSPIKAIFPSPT
Outline: (§1)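 Binding preference is the percentage of sequenced 8-mers matching a motif pattern. Tagged POU-domain proteins expressed in E. coli BL21 were purified under denaturing conditions and renatured. For binding, 30 ng protein met 300 ng of a PCR-amplified double-stranded random 35-nt library, with or without 28 ng coactivator protein, in 20 μL Tris–HCl pH 7.6 binding buffer for 20 min at RT. Complex bands were cut from native 6% PAGE, eluted and PCR-amplified over four rounds, then Illumina-sequenced.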

POU2 (OCT2 POU domain) = target: T1, POU2 (OCT2 POU domain) (human, UniProt P09086 175-386); assay: as above; conditions: protein: recombinant; dsDNA, one strand shown
T1 sequence: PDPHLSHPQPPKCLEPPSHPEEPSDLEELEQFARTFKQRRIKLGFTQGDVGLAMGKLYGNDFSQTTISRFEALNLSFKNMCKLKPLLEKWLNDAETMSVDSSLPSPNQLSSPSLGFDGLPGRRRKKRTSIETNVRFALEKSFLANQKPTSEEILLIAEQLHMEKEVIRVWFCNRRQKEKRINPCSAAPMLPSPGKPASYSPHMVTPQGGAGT
Outline: as §1

[1] = target: POU1 (OCT1 POU domain);BOB1 (OBF1, OCA-B) (human;human, UniProt P14859;Q16633 260-458;1-256, |); assay: EMSA-SELEX-seq; with BOB1 (ternary complex band); 20 mM Tris-HCl pH 7.6, 140 mM NaCl, 10% glycerol, 0.5 mM EDTA, 0.05% Triton X-100, 0.1 mg/mL BSA, 0.1 mg/mL poly(dI-dC), 5 mM DTT, room temperature, 20 min; high values mean tight binding; conditions: protein: recombinant;recombinant; copies: 1;1; dsDNA, one strand shown
Outline: as §1

[2] = target: T2, POU2 (OCT2 POU domain);BOB1 (OBF1, OCA-B) (human;human, UniProt P09086;Q16633 175-386;1-256, |); assay: as above; conditions: protein: recombinant;recombinant; copies: 1;1; dsDNA, one strand shown
T2 sequence 1: T1 sequence
T2 sequence 2: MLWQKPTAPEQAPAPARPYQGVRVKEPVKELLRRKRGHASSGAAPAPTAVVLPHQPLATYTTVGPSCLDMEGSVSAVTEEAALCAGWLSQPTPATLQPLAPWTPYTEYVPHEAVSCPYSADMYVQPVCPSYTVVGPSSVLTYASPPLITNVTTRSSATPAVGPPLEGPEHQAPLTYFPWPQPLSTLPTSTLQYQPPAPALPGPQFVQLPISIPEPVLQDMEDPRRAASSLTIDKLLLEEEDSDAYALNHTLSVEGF
Outline: as §1

Sequence	binding signal (POU1 (OCT1 POU domain))	binding signal (POU2 (OCT2 POU domain))	binding signal [1]	binding signal [2]
AAATGAAC	0.115 % of ANNNNAAN 8-mers	0.102 % of ANNNNAAN 8-mers	0.11 % of ANNNNAAN 8-mers	0.141 % of ANNNNAAN 8-mers
ACGATAAT	0.0896 % of ANNNNAAN 8-mers	0.123 % of ANNNNAAN 8-mers	0.0535 % of ANNNNAAN 8-mers	0.085 % of ANNNNAAN 8-mers
ATTTGAAC	0.0496 % of ANNNNAAN 8-mers	0.0558 % of ANNNNAAN 8-mers	0.0745 % of ANNNNAAN 8-mers	0.0553 % of ANNNNAAN 8-mers
ATTCCAAA	0.0481 % of ANNNNAAN 8-mers	0.0564 % of ANNNNAAN 8-mers	0.041 % of ANNNNAAN 8-mers	0.0578 % of ANNNNAAN 8-mers
AGAGTAAG	0.0305 % of ANNNNAAN 8-mers	0.0466 % of ANNNNAAN 8-mers	0.039 % of ANNNNAAN 8-mers	0.0297 % of ANNNNAAN 8-mers
ATGAAAAC	0.0717 % of ANNNNAAN 8-mers	0.0604 % of ANNNNAAN 8-mers	0.0956 % of ANNNNAAN 8-mers	0.0586 % of ANNNNAAN 8-mers
AGGCGAAC	0.0183 % of ANNNNAAN 8-mers	0.0247 % of ANNNNAAN 8-mers	0.0207 % of ANNNNAAN 8-mers	0.0305 % of ANNNNAAN 8-mers
AATGCAAC	0.0435 % of ANNNNAAN 8-mers	0.0409 % of ANNNNAAN 8-mers	0.046 % of ANNNNAAN 8-mers	0.0413 % of ANNNNAAN 8-mers
ATGCCAAA	0.0458 % of ANNNNAAN 8-mers	0.0501 % of ANNNNAAN 8-mers	0.0464 % of ANNNNAAN 8-mers	0.0438 % of ANNNNAAN 8-mers
AGTACAAT	0.0416 % of ANNNNAAN 8-mers	0.0426 % of ANNNNAAN 8-mers	0.0386 % of ANNNNAAN 8-mers	0.0462 % of ANNNNAAN 8-mers
ATGGTAAT	1.27 % of ANNNNAAN 8-mers	1.28 % of ANNNNAAN 8-mers	0.202 % of ANNNNAAN 8-mers	0.219 % of ANNNNAAN 8-mers
ATACTAAA	0.0648 % of ANNNNAAN 8-mers	0.0886 % of ANNNNAAN 8-mers	0.0499 % of ANNNNAAN 8-mers	0.0594 % of ANNNNAAN 8-mers
AACGCAAG	0.016 % of ANNNNAAN 8-mers	0.0219 % of ANNNNAAN 8-mers	0.0222 % of ANNNNAAN 8-mers	0.0281 % of ANNNNAAN 8-mers
AATAGAAA	0.0759 % of ANNNNAAN 8-mers	0.0972 % of ANNNNAAN 8-mers	0.0858 % of ANNNNAAN 8-mers	0.071 % of ANNNNAAN 8-mers
AGGGAAAA	0.205 % of ANNNNAAN 8-mers	0.119 % of ANNNNAAN 8-mers	0.28 % of ANNNNAAN 8-mers	0.119 % of ANNNNAAN 8-mers
AATCCAAA	0.0507 % of ANNNNAAN 8-mers	0.0386 % of ANNNNAAN 8-mers	0.0726 % of ANNNNAAN 8-mers	0.0371 % of ANNNNAAN 8-mers
AAGACAAA	0.0538 % of ANNNNAAN 8-mers	0.0472 % of ANNNNAAN 8-mers	0.0706 % of ANNNNAAN 8-mers	0.0438 % of ANNNNAAN 8-mers
ATAGTAAC	0.0282 % of ANNNNAAN 8-mers	0.0414 % of ANNNNAAN 8-mers	0.023 % of ANNNNAAN 8-mers	0.038 % of ANNNNAAN 8-mers
ACACCAAA	0.0149 % of ANNNNAAN 8-mers	0.0184 % of ANNNNAAN 8-mers	0.0121 % of ANNNNAAN 8-mers	0.0149 % of ANNNNAAN 8-mers
ACATAAAT	0.23 % of ANNNNAAN 8-mers	0.251 % of ANNNNAAN 8-mers	0.117 % of ANNNNAAN 8-mers	0.177 % of ANNNNAAN 8-mers
AAGGCAAG	0.0328 % of ANNNNAAN 8-mers	0.038 % of ANNNNAAN 8-mers	0.0328 % of ANNNNAAN 8-mers	0.0256 % of ANNNNAAN 8-mers
ACTTGAAT	0.0828 % of ANNNNAAN 8-mers	0.0961 % of ANNNNAAN 8-mers	0.0613 % of ANNNNAAN 8-mers	0.071 % of ANNNNAAN 8-mers
AACTCAAT	0.0378 % of ANNNNAAN 8-mers	0.0437 % of ANNNNAAN 8-mers	0.0289 % of ANNNNAAN 8-mers	0.0314 % of ANNNNAAN 8-mers
